According to ChEMBL document CHEMBL1201862, “PubChem BioAssay data set” (2004):
Among all 15,000 sequences or so, about 620 (4.1%) were called active. No stated cut-off is given here; in the data, active = GI50 up to about 1.1 µM and inactive = higher. Not all results are given here. Results with a measured potency or affinity are listed apart.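 Grown in 96-well plates, cells were treated for 48 hours with each compound at five concentrations. Insufficient inhibition: endpoint recorded as highest concentration tested. The concentration for 50% growth inhibition is given as GI50.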

The substances below were run on M19-MEL (assay: NCI tumour cell line growth inhibition, 48 h).

Point of comparison: “[Bis(aminomethyl)diethylsilane]tetrachloroplatinum(IV), CHEMBL2146203”, GI50 2030 nM. Against it:
- [Bis(aminomethyl)ethylmethylsilane]tetrachloroplatinum(IV), CHEMBL2146192 — within 1.5-fold, 1520 nM
- mu-(1,7-nanodiamine-N,N')bis-(cis-aminedichloroplatimum (II)), CHEMBL2146215 — within 1.5-fold, 1360 nM
- [Bis(aminomethyl)pentamethylenesilane]dichloropaltinum(II), CHEMBL2146202 — 2.7-fold higher, 5380 nM
- [Bis(aminomethyl)tetramethylenesilane]dichloropaltinum(II), CHEMBL2146205 — 9.5-fold higher, 19300 nM
- [Bis(aminomethyl)tetramethylenesilane]tetrachloropaltinum(IV), CHEMBL2146189 — within 1.5-fold, 2830 nM
- [Bis(aminomethyl)dimethylsilane]dichloroplatinum (II), CHEMBL2146201 — 7.5-fold higher, 15200 nM
- cis-Bis[[(trimethylsilyl)methyl]amino]tetrachloroplatinum(IV), CHEMBL2146191 — 1.7-fold higher, 3370 nM
- [Bis(aminomethyl)pentamethylenesilane]tetrachloropaltinum(IV), CHEMBL2146204 — within 1.5-fold, 2240 nM
- [Bis(aminomethyl)dimethylsilane]tetrachloroplatinum(IV), CHEMBL2146190 — 1.5-fold higher, 3120 nM
